Source: PubChem BioAssay (ICCB-Longwood Screening Facility, Harvard Medical School)
The sample as a whole holds a higher share of hits than the screen did.
RVFV N-RNA FP: RVFV nucleocapsid-RNA interaction inhibition; RVFV N-RNA binding, fluorescence polarization; stronger effect = lower value; % bound, % (no concentration beside the values); hit rate 0.1% among 20,000; AID 651828; in the data active = % bound below about 75%
Target sequence (P21700 whole entry, looked up): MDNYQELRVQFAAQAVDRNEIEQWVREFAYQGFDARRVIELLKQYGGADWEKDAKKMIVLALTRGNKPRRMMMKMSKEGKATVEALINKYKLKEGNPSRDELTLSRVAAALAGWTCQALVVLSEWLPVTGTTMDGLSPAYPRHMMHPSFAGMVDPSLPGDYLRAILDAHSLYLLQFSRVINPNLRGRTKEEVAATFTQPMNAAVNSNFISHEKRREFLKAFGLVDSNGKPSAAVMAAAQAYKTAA
Hits are given with their value; – = inactive.

SMILES	RVFV N-RNA FP
N#Cc1ccccc1CSc1n[nH]c(=O)[nH]c1=O	–
COC(=O)c1cc(-c2ccc(OC)cc2)n[nH]1	–
Cc1csc(SCC(=O)c2cc3ccccc3oc2=O)n1	–
Cc1nc(/C(N)=N/O)c(C(F)(F)F)o1	–
Cc1cccc(NC(=O)C2=CC(=O)C3C=CC=CC3O2)c1C (centres undefined)	–
COc1ccc(N2CCN(C(CNC(=O)c3cccc(Cl)c3)c3ccc4c(c3)OCO4)CC2)cc1 (centres undefined)	–
CC(CCN1CCN(C)CC1)c1ccccc1 (centres undefined)	–
O=C1Nc2ccccc2/C1=C\c1c(Cl)[nH]c2ccccc12	–
CCCC(=O)ON1C(=O)c2cccc3cccc(c23)C1=O	–
O=C1CCC(=O)N1CCC(c1ccccc1)c1ccco1 (centres undefined)	–
Cc1ccc(Cn2nnc(-c3ccccc3C)n2)cc1	–
CCOC(=O)/C(C#N)=C/c1ccc(-c2cccs2)s1	19
Cn1c(N)c(S(=O)(=O)N2CCc3ccccc32)c(=O)n(C)c1=O	–
N#Cc1ccccc1NC(=O)CN1CCCC1	–
COC(=O)CCNc1ccc(OC)cc1	–
COc1ccc(OC)c(Nc2nc3cc(C)ccc3cc2C)c1	–
CCSc1nnc2ccc(-c3ccncc3)nn12	–
CCc1ccc(C(=O)NCCOC)s1	–
Cc1ccsc1/C=N/NC(=O)C1C2CCCCC21 (centres undefined)	–
COc1ccc(C2=CC(=O)C=CC2=O)cc1	52
CCOc1ccc(NC(=O)c2ccc(SC)cc2OC)cc1	–
COC(=O)c1cccc(NC(=O)/C=C/c2ccco2)c1C	–
Cc1csc2nc(SCC(=O)NCc3ccccc3)[nH]c(=O)c12	–
CCN=C1S/C(=C/c2cn(CC(=O)Nc3ccccc3)c3ccccc23)C(=O)N1CC	–
CCOC(=O)N1CCN(C2CC(=O)N(c3ccc(I)cc3C)C2=O)CC1 (centres undefined)	–
SMILES	RVFV N-RNA FP
CCCCOC(=O)Nc1cc(C)ccc1C	–
N#Cc1c(-c2ccccc2)cc(-c2ccccc2)nc1N1CCOCC1	–
N#Cc1cnc2cnc(NCc3cccnc3)cc2c1NC1CCCCCC1	–
CCCN(CCC)S(=O)(=O)c1ccc(CC)cc1	–
COc1ccc(O)cc1	–
CCCN1C(=O)c2ccc(C(=O)Nc3cc(OC)c(OC)cc3C(=O)O)cc2C1=O	–
Cc1onc(-c2c(Cl)cccc2Cl)c1NC(=O)N/N=C/c1ccccn1	–
COc1ccccc1C(=O)Nc1ccccc1N1CCN(C(C)=O)CC1	–
Cc1nnc(C)n1N1C(=O)c2cccc3cccc(c23)C1=O	–
O=C(N(c1ccccn1)C1CCCCC1)C12CC3CC(CC(C3)C1)C2	–
C=CCOc1ccccc1/C=C1/SC(N2CCN(C)CC2)=NC1=O	–
NC(=S)N/N=C/CCn1c(=S)sc2ccccc21	–
CN(C)C(CC(=O)Nc1ccc(Nc2ccccc2)cc1)C(=O)O (centres undefined)	–
CCCC(=O)Nc1ccc2c(c1)ncn2CC	–
N#CC(C#N)=Cc1ccc(-c2cccs2)s1	–
N#CC(C#N)=CNNc1ncnc2ccsc12	–
O=C(Cc1ccc(F)cc1)Nc1cc(=O)[nH]c(=O)[nH]1	–
CCN(CC)Cn1[nH]c(=O)ccc1=O	–
CCN(CC)CCNC(=O)c1c(C)[nH]c(/C=C2\C(=O)Nc3ccc(Cl)cc32)c1C	–
O=C(Nc1c2c(nn1-c1ccccc1)CSC2)c1ccc(Cl)cc1	–
CCN(CC(=O)O)S(=O)(=O)c1ccccc1	–
O=C1/C(=C/c2ccccc2)Oc2c1ccc(O)c2CN1CCCC1	–
CS(=O)(=O)N1CCN(C(=O)Cc2ccc(-c3ccccc3)cc2)CC1	–
CC/C(Cc1ccccc1)=N/NS(C)(=O)=O	–
CC1(C)N=C(c2cccnc2)N(O)C1(O)c1ccccc1 (centres undefined)	–
SMILES	RVFV N-RNA FP
COc1ccc(-c2csc(=Nc3ccccc3)n2N2CCOCC2)cc1	–
CCOC(=O)c1c(C)[nH]c(/C=C2\C(=O)Nc3ccccc32)c1C	12
CC1CCC(C(C)C)C(OP(N)(=O)c2ccc(N(C)C)cc2)C1 (centres undefined)	–
O=C(NC(=S)Nc1ccc(-c2nc3ccccc3o2)cc1)c1ccccc1	–
CCS(=O)(=O)NCCc1sc(C)nc1C	–
O=c1[nH]c(=O)n(-c2ccc(Cl)cc2)c(O)c1C=Nc1ccc(N2CCOCC2)cc1	–
CN1C(=O)c2ccc(NC(=O)c3ccc4ncsc4c3)cc2C1=O	–
CCOC(=O)/C(C#N)=C/N1CCCC1c1cccs1 (centres undefined)	–
N#Cc1sc2ncc3c(c2c1N)CCCC3	–
CCN(CC)Cc1c(O)ccc2c1O/C(=C\c1ccccc1Cl)C2=O	51
O=C1C=C(O)c2cccc3cccc1c23	45
CCN(CC)Cc1c(O)ccc2cc(-c3ccc(OC)c(OC)c3)c(=O)oc12	–
O=C(/C=C/c1ccco1)Nc1ccc(S(=O)(=O)N2CCCCC2)cc1	–
CCOc1ccc(/C=C/C(=O)N(C)Cc2ccccc2)cc1OC	–
c1ccc2c3c([nH]c2c1)-c1ccsc1CC3	–
Cc1c(O)c2ccccc2n(C)c1=O	–
C/C(=C/c1ccccc1)C(=O)Nc1ccc(S(N)(=O)=O)cc1	–
N#Cc1nc(-c2ccccc2F)oc1NC1CC1	–
CC(C)(C)N1C(=O)NC(=O)/C(=C\c2ccco2)C1=O	–
O=C(O)/C=N/NC(=O)c1ccccc1	–
CCCC(CCC)C(=O)N1CCN(c2ccc(NCc3ccccc3)nn2)CC1	–
